Compound activity deposited in PubChem by National Center for Advancing Translational Sciences (NCATS).
Sfp PPTase inh: qHTS Assay for Inhibitors of Bacillus subtilis Sfp phosphopantetheinyl transferase (PPTase); Biochemical Sfp PPTase activity, qHTS; Potency, µM, inactives show largest response in the series, negative = inhibition, most hits filed as inhibitors; 3.5% of 310,000 active;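 further: the enzyme is Sfp with the accession as filed and its product quenches rhodamine fluorescence; 0% = enzyme reaction without inhibitor and -100% = no enzyme wells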
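After 15 min at room temperature with compound, 15 nM Sfp received 5 uM rhodamine-CoA plus 12.5 uM BHQ-2-ybbR (50 mM Hepes pH 7.6, 10 mM MgCl2). Rate came from the fluorescence difference over 30 min, ex 525/em 598 nm.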
HP1b binding inh: HTS for Inhibitors of HP1-beta Chromodomain Interactions with Methylated Histone Tails; AlphaScreen HP1-beta / biotin-H3K9me3 peptide binding; Potency, µM (top dose mostly 114 µM), without a hit: at the top dose activity change, negative = inhibition, hits mostly inhibitors; 0.56% of 390,000 active; Chromobox protein homolog 1 (Homo sapiens), P83916; further: nearly all actives have a fitted effect of over 70% in size
Target sequence (P83916 whole entry, looked up): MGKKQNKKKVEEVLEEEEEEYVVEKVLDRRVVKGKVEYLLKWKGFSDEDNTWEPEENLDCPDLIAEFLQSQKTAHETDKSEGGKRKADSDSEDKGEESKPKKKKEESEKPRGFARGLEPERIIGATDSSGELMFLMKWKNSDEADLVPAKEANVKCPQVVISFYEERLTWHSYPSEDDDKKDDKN
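Compound inhibition of the preformed complex between 50 nM HP1-beta and 50 nM biotinylated H3K9me3 peptide was read by AlphaScreen. Buffer was PBS pH 7.4 with 0.01% Tween-20. Incubations ran 30 min at room temperature, with 10 ug/mL donor/acceptor beads.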
G9a inh: qHTS Assay for Inhibitors of Histone Lysine Methyltransferase G9a. Histone-lysine N-methyltransferase EHMT2 (Homo sapiens), Q96KQ7. G9a H3K9 monomethylation, AlphaScreen, 2 h. Potency, µM (top dose mostly 102 µM), inactives show top-dose activity, negative = inhibition, usual class: inhibitors. 8.8% of 350,000 active. AID 504332, 2011; further: on the % scale 0 is the no-effect control and ±100 the full control effect; nearly all actives have a fitted effect of over 75% in size
Target sequence (Q96KQ7 913-1193 limits assumed): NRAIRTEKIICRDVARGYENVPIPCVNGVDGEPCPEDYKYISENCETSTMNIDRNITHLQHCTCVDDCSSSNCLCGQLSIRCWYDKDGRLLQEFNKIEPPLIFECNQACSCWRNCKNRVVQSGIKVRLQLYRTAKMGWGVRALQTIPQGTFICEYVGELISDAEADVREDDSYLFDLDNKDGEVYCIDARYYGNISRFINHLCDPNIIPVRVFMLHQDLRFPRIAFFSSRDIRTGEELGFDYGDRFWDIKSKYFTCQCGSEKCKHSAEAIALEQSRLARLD
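G9a (20 nM) preincubated 15 min RT with compounds, then 500 nM biotinylated H3K9 peptide and 20 uM SAM added; 2 h RT reaction. Monomethyl-H3K9 product detected by AlphaScreen with anti-H3K9me1 antibody, streptavidin donor and anti-rabbit IgG acceptor beads.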
L3MBTL1 block: qHTS Assay for the Inhibitors of L3MBTL1 | Lethal(3)malignant brain tumor-like protein 1 (Homo sapiens), Q9Y468 | AlphaScreen L3MBTL1–H3K9me1 peptide binding | Potency, µM (titrated, usually from 57.1 µM), for the others: at the highest dose activity, negative = inhibition, usual class: inhibitors | 0.66% of 230,000 active | AID 485360, 2010; further: on the % scale 0 is the no-effect control and ±100 the full control effect; nearly all actives have a fitted effect of over 60% in size
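First, the protein-peptide complex forms for 30 min at room temperature (L3MBTL1 50 nM, biotinylated H3K9me1 peptide 75 nM). Next, compounds are pin-transferred and incubated 30 min. Finally, AlphaScreen beads are added and read after 30 min.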
JMJD2A Tudor: qHTS Assay for Inhibitors of JMJD2A-Tudor Domain | Potency, µM (titrated, usually from 114 µM), for the others: at the top dose activity change, negative = inhibition, most hits filed as inhibitors | Lysine-specific demethylase 4A (Homo sapiens), O75164 | AlphaScreen JMJD2A-Tudor / H3K4me3 peptide binding | 4.4% of 390,000 active; further: on the % scale 0 is the no-effect control and ±100 the full control effect; nearly all actives have a fitted effect of over 50% in size
BAZ2B inh: qHTS Assay for Inhibitors of BAZ2B; Bromodomain adjacent to zinc finger domain protein 2B (Homo sapiens), Q9UIF8; AlphaScreen BAZ2B-H3K14Ac peptide displacement; Potency, µM (highest dose often 114 µM), for the others: at the top dose activity change, negative = inhibition, most hits filed as inhibitors; 4.4% of 360,000 active; AID 504333, 2011; further: on the % scale 0 is the no-effect control and ±100 the full control effect; nearly all actives have a fitted effect of over 60% in size
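AlphaScreen luminescence quantifies BAZ2B engagement of H3K14Ac peptide; the protein and biotinylated peptide are both at 50 nM final, buffer PBS pH 7.4 with 0.01% Tween-20, all steps at room temperature.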
* = called active by the depositor; ? = inconclusive; · = no result shown; [ ] = remark or other dose. In the library only some 12% were active in any assay of this set; here they are far more common. The call rests on the fitted dose curve; in most records, active means well fitted curve in the direction sought with a large enough effect; inconclusive means small, poorly fitted or top-dose-only effect, or another doubt; inactive means no such curve, though single readings can be large; an effect the other way counts as inactive or inconclusive. Potency means the concentration at half of the fitted maximal effect.

SMILES	Sfp PPTase inh	HP1b binding inh	G9a inh	L3MBTL1 block	JMJD2A Tudor	BAZ2B inh
C/C=C/C(=O)N1CC2(CC(c3cccc(NC(=O)CCCCC)c3)=NO2)C[C@H]1C(N)=O (stereo partly drawn)	14%	·	0%[12.7 µM]	·	·	?
Cc1cc(C)nc(NNC2=CC(=[N+]3CCCCC3)CC(C)(C)C2)n1	-86%	?	?	·	-39%	-12%
Cc1cccc(CCNC(=O)C2CCC(CNS(=O)(=O)c3c(C)cc(C)cc3C)CC2)c1 (stereo not drawn)	·	12%	-2%[59 µM]	·	-6%	6%
COc1ccccc1C(OC(=O)c1cccs1)C(=O)NCc1ccco1 (stereo not drawn)	50µM*	19%	45µM*	-9%	-23%	?
COc1ccc(NC(=S)N(CCCN2CCC(C)CC2)Cc2cccs2)cc1Cl	32µM*	-9%	?	·	-25%	-34%
O=C1Nc2cc(Cl)ccc2Oc2cc(Oc3ccccc3)ccc21	·	9%	6%[59 µM]	·	-16%	-14%
Clc1ccccc1CNCC1CCC(CNCc2ccccc2Cl)CC1 (stereo not drawn)	-1%	·	·	·	·	·
COc1cc(OC)c(NC2(c3ccccc3)C(=O)c3ccccc3C2=O)cc1Cl	·	?	13µM*	·	20µM*	22µM*
COc1cc(O)c(C(CCN2CCCC2)c2ccc(N(C)C)cc2)c(OC)c1 (stereo not drawn)	-22%	?	?	·	22µM*	35µM*
COc1cc(OC)c(CN2CCCN(C)CC2)cc1Br	-21%	?	·	-4%	1.4µM*	79µM*
O=C(CNc1ccc(Cl)cc1)NNC(=S)NCc1ccccc1	5%	6%	50µM*	-6%	?	-35%
CS(=O)(=O)Nc1cccc(-c2nccc(Nc3ccc(F)cc3)n2)c1	-2%	·	-27%[0.501 µM]	·	·	·
CCCNC(=S)NNC(=O)c1cc(-c2cccnc2)nc2ccccc12	13%	44%	-6%[0.501 µM]	·	-19%	-5%
CCn1c(-c2csc3c2CCCC3)n[nH]c1=S	-6%	-22%	7.9µM*	-7%	10µM*	-7%
Cc1ccc(C(=O)NNC(=O)CCC(=O)Nc2cccc(Cl)c2C)cc1	79µM*	31%	7%	12%	-1%	-7%
CCOc1ccc(CCNC(=O)COC(=O)c2sccc2C)cc1OCC	·	20%	2%[0.501 µM]	10%	-6%	-27%
O=[N+]([O-])c1cccnc1SCc1c(F)cccc1Cl	23%	7%	·	-19%	-26%	?
O=C(Oc1ccc([N+](=O)[O-])cc1)c1cc(-c2ccccc2)nc2ccccc12	10%	3%	?	2%	-31%	-21%
COC(=O)c1nc(NC(=O)c2cc(OC)c(OC)c(OC)c2)n[nH]1	-20%	49%	11µM*	·	-6%	?
CCOc1ccc(N=Nc2ccc(O)c3ncccc23)cc1	12%	-8%	40µM*	·	?	?
Cc1ccc(S(=O)(=O)N2CCC(C(=O)Nc3ccc(C)c(Cl)c3)CC2)cc1	·	36%	-26%[59 µM]	·	-6%	2%
O=C(COC(=O)c1ccc(O)cc1)Nc1ccc(N2CCCCC2)cc1	7%	-19%	45µM*	·	?	?
O=C(CNCc1cccc2ccccc12)Nc1ccccc1[N+](=O)[O-]	-8%	?	50µM*	?	?	?
CCN1CCN(C(=O)CCNC(=O)Cn2cnc3ccccc3c2=O)CC1	-3%	-1%	?	·	-4%	6%
